# Results reported in a collection of fitness landscapes (doi:10.1016/j.celrep.2020.107928).
# Whole data set: some 81,000 sequences, median “one-hybrid fitness for binding parS DNA” near -0.17, cut for the highest 2% near 0.51. The list comes from a sample in which the highest values are over-represented; it also holds similar and randomly drawn sequences.
# B1: Caulobacter ParB omega fusion; a variant is named by its letters at X, in order, B8GW30 (parent)
# chain: MESVVVGEPGMSEGRRGLGRGLSALLGEVDAAPAQAPGEQLGGSREAPIEILQRNPDQPRRTFREEDLEDLSNSIREKGVLQPILVRPSPDTAGEYQIVAGERAWRAAQRAGLKTVPIMVRELDDLAVLEIGIIENVQRADLNVLEEALSYKVLMEKFERTQENIAQTIGKSXSHVANXMRLLXLPDEVQSYLVSGELTAXHARAIAAAADPVALAKQIIEGGLSVRETEALARKAPNLSAGKSKGGRPPRVKDTDTQALESDLSSVLGLDVSIDHRGSTGTLTITYATLEQLDDLCNRLTRGI
# Variants of: B1
# Assay: one-hybrid fitness for binding parS DNA (scaled: cognate 1, non-cognate 0); higher = stronger binding
# Conditions: with parS DNA site
# Method in brief: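 The reporter was HIS3, with the binding site 19 bp from the promoter, in E. coli USO used for bacterial one-hybrid selection of Caulobacter ParB libraries with four specificity codons randomised. Growth was on M9 lacking histidine, with 0.1 mM IPTG and 5 mM 3-AT, for 48 hours at 37°C. Illumina sequencing covered plasmids before and after selection; three replicate libraries were pooled and variants with under 10 reads dropped. A fitness score is the log change in variant-to-wild-type read ratio, rescaled to the cognate and non-cognate references.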
row,Variant,one-hybrid fitness for binding parS DNA
1,LVPK,≤ 0.2
2,MIPM,≤ 0.2
3,QNKH,≤ 0.2
4,NKQR,≤ 0.2
5,RICF,0.282
6,RICP,≤ 0.2
7,RIRF,0.247
8,RIRC,0.847
9,RISH,0.259
10,RIRQ,≤ 0.2
11,RIDK,≤ 0.2
12,RISP,0.209
13,RICC,0.92
14,RIDC,0.866
15,RIDQ,≤ 0.2
16,RISC,0.969
17,QALV,≤ 0.2
18,MYER,≤ 0.2
19,ARTT,≤ 0.2
20,ANKV,≤ 0.2
21,AYCY,≤ 0.2
22,ALWS,≤ 0.2
23,ECMV,≤ 0.2
24,RYKM,0.369
25,RYVC,0.907
26,RYKR,≤ 0.2

row,Variant,one-hybrid fitness for binding parS DNA
1,RYVQ,≤ 0.2
2,RYVF,≤ 0.2
3,RYKC,0.752
4,TTLV,≤ 0.2
5,DFAT,≤ 0.2
6,RFAT,0.79
7,NFAT,≤ 0.2
8,RFFT,0.582
9,RFFM,≤ 0.2
10,RFFF,≤ 0.2
11,QAHK,≤ 0.2
12,TRYI,≤ 0.2
13,RYKY,0.514
14,RYYY,0.462
15,RYVY,0.357
16,RYKD,≤ 0.2
17,RYKS,0.793
18,RYKP,≤ 0.2
19,RYVH,0.253
20,RYVN,0.364
21,RYVS,0.976
22,TITP,≤ 0.2
23,LFYR,≤ 0.2
24,HYYD,≤ 0.2
25,DGDR,≤ 0.2
26,RIDN,0.388

row,Variant,one-hybrid fitness for binding parS DNA
1,RIDP,≤ 0.2
2,RIDG,0.831
3,RINR,≤ 0.2
4,RING,1.03
5,RINE,≤ 0.2
6,QLMK,≤ 0.2
7,SRNE,≤ 0.2
8,GGVR,≤ 0.2
9,RCWN,0.401
10,RSWS,0.989
11,RMWS,1.05
12,RPWS,≤ 0.2
13,RMWP,≤ 0.2
14,RSWD,≤ 0.2
15,RCWS,1.09
16,RSWP,≤ 0.2
17,RMWD,≤ 0.2
18,PQAF,≤ 0.2
19,RMKV,≤ 0.2
20,CHNG,≤ 0.2
21,TAAQ,≤ 0.2
22,SDSD,≤ 0.2
23,GVLC,≤ 0.2
24,RKKA,0.846
25,RKVA,0.527
26,TGNL,≤ 0.2

row,Variant,one-hybrid fitness for binding parS DNA
1,DKAR,≤ 0.2
2,AWNT,≤ 0.2
3,KHTD,≤ 0.2
4,YNPS,≤ 0.2
5,QHAY,≤ 0.2
6,RQLF,0.241
7,RTFY,0.479
8,RTAM,0.311
9,RTFG,1.01
10,RTFK,≤ 0.2
11,RTAG,1
12,RTAH,0.21
13,TEAR,≤ 0.2
14,CSDF,≤ 0.2
15,IWPL,≤ 0.2
16,CTLY,≤ 0.2
17,PPSK,≤ 0.2
18,YQCG,≤ 0.2
19,CLKA,≤ 0.2
20,RLKA,0.796
21,NLVA,≤ 0.2
22,DLVA,≤ 0.2
23,ALKA,≤ 0.2
24,RLVA,0.567
